System: Drosophila S2 cl14 SmoIP sensor cells
Assay: normalized SmoIP GFP fluorescence (untreated unstimulated = 0%, untreated Hh-stimulated = 100%); higher = more Smo activation sensor fluorescence
Details: compound concentration: 2 uM, 24 h
[1] = stimulation: Hh conditioned medium (+Hh)
[2] = stimulation: mock conditioned medium (-Hh)
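Note: flow cytometry read-out as median GFP intensity of gated cells, compounds added 30 min before Hh-conditioned or mock medium, mock-treated cells serving as unstimulated baseline.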

## CNC(=O)c1cc(COc2nnc(Nc3ccc(Cl)cc3)c3ccoc23)ccn1 [Telatinib-BAY-57-9352]
[1]
  normalized SmoIP GFP fluorescence: 104%
[2]
  normalized SmoIP GFP fluorescence: -14.3%

## O[C@H](CNC[C@@H](O)[C@H]1CCc2cc(F)ccc2O1)[C@@H]1CCc2cc(F)ccc2O1 [Nebivolol(Bystolic)]
[1]
  normalized SmoIP GFP fluorescence: 109%
[2]
  normalized SmoIP GFP fluorescence: 19.8%

## C=CCc1ccc(O)c(-c2ccc(O)c(CC=C)c2)c1 [Honokiol]
[1]
  normalized SmoIP GFP fluorescence: 104%
[2]
  normalized SmoIP GFP fluorescence: -9.22%

## CCOc1cc2ncc(C#N)c(Nc3ccc(F)c(Cl)c3)c2cc1NC(=O)/C=C/CN(C)C [Pelitinib]
[1]
  normalized SmoIP GFP fluorescence: 197%
[2]
  normalized SmoIP GFP fluorescence: 9.86%

## CNS(=O)(=O)Cc1ccc2[nH]cc(CCN(C)C)c2c1 [Sumatriptan-succinate]
[1]
  normalized SmoIP GFP fluorescence: 99.3%
[2]
  normalized SmoIP GFP fluorescence: 1.57%

## c1ccc(-c2nn3c(c2-c2ccnc4cc(OCCN5CCOCC5)ccc24)CCC3)nc1
[1]
  normalized SmoIP GFP fluorescence: 137%
[2]
  normalized SmoIP GFP fluorescence: 30.2%

## CC(C)c1cc(-c2ccc(F)c3ccccc23)nc(N)n1
[1]
  normalized SmoIP GFP fluorescence: 144%
[2]
  normalized SmoIP GFP fluorescence: -7.78%

## COc1ccc(CNc2nc(N3CCC[C@H]3CO)ncc2C(=O)NCc2ncccn2)cc1Cl [avanafil]
[1]
  normalized SmoIP GFP fluorescence: 106%
[2]
  normalized SmoIP GFP fluorescence: -2.31%

## COc1ccc(NS(=O)(=O)c2sc3ccc(Cl)cc3c2C)cc1N1CCNCC1
[1]
  normalized SmoIP GFP fluorescence: 108%
[2]
  normalized SmoIP GFP fluorescence: 2.86%

## O=C(NCc1cccc(O)c1)Nc1nc(-c2ccncc2)cs1
[1]
  normalized SmoIP GFP fluorescence: 107%
[2]
  normalized SmoIP GFP fluorescence: -2.93%

## CC(C)(F)C[C@H](N[C@@H](c1ccc(-c2ccc(S(C)(=O)=O)cc2)cc1)C(F)(F)F)C(=O)NC1(C#N)CC1 [Odanacatib-(MK0822)]
[1]
  normalized SmoIP GFP fluorescence: 110%
[2]
  normalized SmoIP GFP fluorescence: -4.25%

## CN1CCN(c2cccc(Nc3nc4c(-c5ccc(S(C)(=O)=O)cc5)cccn4n3)c2)CC1
[1]
  normalized SmoIP GFP fluorescence: 92.1%
[2]
  normalized SmoIP GFP fluorescence: -3.39%

From the supplement of paper PMC5662767
